A selection: hits, their analogues and other compounds. The true share with any hit is near 7.6%.
MCF10A rereplic: A quantitative high throughput screen for small molecules that induce DNA re-replication in MCF 10a normal breast cells; 350,000 tested, 2.9% active; Potency, µM (doses to about 46.1 µM), for inactives: top-dose activity, positive = re-replication, most hits filed as activators; MCF 10A DNA re-replication, Hoechst nuclear intensity, 48 h; note: potency is the fitted concentration of half-maximal effect; % of control where 0% means no effect; nearly all actives have a fitted effect of over 50% in size
SW480 rerep: A quantitative high throughput screen for small molecules that induce DNA re-replication in SW480 colon adenocarcinoma cells; SW480 DNA re-replication, Hoechst DNA content imaging, 48 h; Potency, µM (doses to about 46.1 µM), inactives show at the highest dose re-replication activation, actives largely listed as activators; 340,000 tested, 1.8% active; AID 624297, 2012; note: potency is the fitted concentration of half-maximal effect; % of control where 0% means no effect; nearly all actives have a fitted effect of over 55% in size
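Quantitative HTS format with DMSO vehicle controls; 48 hr drug incubation at 37 C, then 40 min Hoechst staining and scanning imager measurement at 405 nm excitation.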
hERG WT inh: qHTS for Inhibitors of KCHN2 3.1: Wildtype qHTS; U2OS, BacMam KCNH2, thallium flux FluxOr; active compounds read low; Voltage-gated inwardly rectifying potassium channel KCNH2 (Homo sapiens), Q12809; 340,000 tested, 0.37% active; activity change, % at 1.84 µM;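 active = maximum activity change below -70%; inconclusive = maximum activity change between -70% and -50%; inactive = maximum activity change above -50%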; note: % is set by controls: 0 for no effect and ±100 for the full control effect
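U2OS cells transduced with wild-type KCNH2 virus are loaded with FluxOr dye for 45 min, and thallium flux is measured in kinetic reads before and after stimulation buffer. Rate constants are normalized to DMSO controls.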
KCNH2 3.1 block: qHTS for Inhibitors of KCHN2 3.1: Mutant qHTS | activity change, % (tested at about 1.8 µM) | U2OS KCNH2 3.1, thallium flux FluxOr; active compounds read low | AID 720553, 2013 | 340,000 tested, 0.95% active;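 active = maximum activity change below -70%; inconclusive = maximum activity change from -70% to -50%; inactive = maximum activity change above -50%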;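 note: thallium influx rate constant from kinetic fluorescence after stimulation buffer; % is set by controls: 0 for no effect and ±100 for the full control effect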
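Virally transduced U2OS (3.1 isoform, 4 h infection in dark at RT) → overnight 37 C → FluxOr + Red40 in HBSS/HEPES, 45 min → stimulation buffer, 2 min kinetic read → rate constant vs DMSO controls.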
KB-V1 cytotox: qHTS assay for MDR1-selective chemotherapeutics: Primary screen using the drug-selected MDR subline cells KB-V1. 400,000 tested, 3.4% active. KB-V1 MDR cells viability, CellTiter-Glo, 72 h. Potency, µM (doses to about 46.1 µM), usual class: cytotoxic; note: potency is the fitted concentration of half-maximal effect; % is set by controls: 0 for no effect and ±100 for the full control effect; nearly all actives have a fitted effect of over 60% in size
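Drug-selected KB-V1 cells, grown in DMEM lacking phenol red with 10% FBS, receive compound titrations; after three days at 37 degrees C, surviving cell ATP is quantified by CellTiter-Glo luminescence and responses normalized and curve-fitted.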
KB-3-1 cytotox: qHTS assay for MDR1-selective chemotherapeutics: Primary screen using the parental adenocarcinoma cell KB-3-1; AID 1347075, 2019; KB-3-1 viability, CellTiter-Glo ATP luminescence, 72 h; Potency, µM (top dose mostly 46.1 µM), most hits filed as cytotoxic; 400,000 tested, 1.4% active; note: potency is the fitted concentration of half-maximal effect; % is set by controls: 0 for no effect and ±100 for the full control effect; nearly all actives have a fitted effect of over 60% in size
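Cells are dispensed, compounds pinned in, plates held at 37 °C for 72 h, then CellTiter-Glo is added and luminescence read after 10 minutes. Cell line: parental KB-3-1 in phenol-red-free DMEM, 10% FBS.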
* hit, by the source's call; i = inactive; ? = inconclusive; / = not tested or not shown; [ ] = another dose, or the depositor's remark. Unless noted, calls come from the whole dose curve; as a rule, active = well fitted curve in the direction sought with a large enough effect; inconclusive = small, poorly fitted or top-dose-only effect, or another doubt; inactive = no such curve, though single readings can be large; an effect the other way counts as inactive or inconclusive.

SMILES	MCF10A rereplic	SW480 rerep	hERG WT inh	KCNH2 3.1 block	KB-V1 cytotox	KB-3-1 cytotox
CCOC(=O)/C=C/C(=O)Nc1ccccc1-c1ccccc1NC(=O)/C=C/C(=O)OCC	5.8µM*	4.6µM*	4	15	i	?
O=C(Nc1nc(-c2cccs2)cs1)c1ccco1	?	-5%	/	-5	?	?
COc1cc(/C=N/N=C2/C(=O)Nc3ccccc32)cc(OC)c1O	18%	-1%	8	4	?	?
CCOc1ccc(-c2nc(N)ncc2-c2ccc(OC)cc2)c(O)c1	-53%	?	3	0	7.3µM*	?
COc1ccccc1-c1cn[nH]c1-c1ccc(OCc2ccccc2)cc1O	23µM*	?	-4	12	i	?
COc1ccc(S(=O)(=O)N2CCN(Cc3cc4c(cc3Br)OCCO4)CC2)cc1	24%	-1%	1	-5	15µM*	i
COc1ccc(C(C)=O)cc1CSc1nnc(-c2ccccc2O)n1-c1ccccc1	-7%	2%	-3	-10	i	i
Nc1nc2ccccc2n1/N=C/c1ccc2c(c1)OCO2	-6%	21µM*	-7	2	?	i
CCn1nc(NC(=O)c2ccco2)c2cc3cc(C)ccc3nc21	?	18µM*	-4	-2	?	i
CC(C(=O)Nc1ccc(Cl)cc1)c1ncc(C(F)(F)F)cc1Cl (stereo unspecified)	?	?	14	-7	26µM*	i
CCOC(=O)c1c(-c2ccc(OC)c(OC)c2)csc1NC(=O)c1ccc(F)cc1	/	/	/	/	i	i
CCN(C(=O)COC(=O)c1ccc2c(c1)OCO2)c1ccc(F)cc1	1%	-1%	-6	17	/	/
CCOc1ccccc1CNC(=O)c1ccc(Sc2ccc(Cl)cc2)c(NC(C)=O)c1	20%	?	4	-4	18µM*	i
Cn1c(SCC(=O)NCc2ccccc2)nc2ccccc21	14%	-4%	3	1	15µM*	i
N#C/C(=C/c1ccc(Sc2nc3ccccc3[nH]2)o1)c1cccc(F)c1	28%	?	6	-12	7.3µM*	i
COc1ccc(C(=O)C2CCCN(Cc3cccn3-c3ccccn3)C2)c(OC)c1 (stereo unspecified)	28%	6%	-48	-91*	?	i
COc1cccc(CC2(CO)CCCN(C(=O)c3cc[n+]([O-])cc3)C2)c1 (stereo unspecified)	1%	-127%	-3	14	i	i
COC(=O)c1[nH]c2ccc(C)cc2c1NC(=O)c1ccccc1[N+](=O)[O-]	?	-5%	0	4	16µM*	i
CCOc1ccc2[nH]c(=O)c(CN(Cc3ccco3)Cc3nnnn3Cc3ccccc3)cc2c1	?	-1%	-3	1	?	i
CC(=O)Nc1ccc2nc3c(=O)n(C)c(=O)n(C)c3nc2c1C	/	/	/	/	i	i
O=C(Nc1nccs1)c1cnccn1	20%	-8%	2	-4	i	i
Cc1ccccc1N(C)C1=N[S+](=O)([O-])c2ccccc21	/	/	/	/	i	i
Cc1cccc(/C=C2/S/C(=N/N=C3\CC4CCC3(C)C4(C)C)NC2=O)c1 (stereo unspecified)	?	13%	3	-8	21µM*	?
CCCc1nnc(NC(=O)Cc2coc3c(C)c(C)ccc23)s1	/	/	/	/	i	i
C/C(=N\NC(=O)C(N)=O)c1ccc(O)cc1O	-29%	-15%[1.84 µM]	-5	3	i	i
CCOc1ccccc1NC(=O)CSc1nc(=O)n(CCCN2CCOCC2)c2c1CCCC2	4%	-4%	-4	-12	i	i

Screens deposited in PubChem by National Center for Advancing Translational Sciences (NCATS).
